High-throughput results (PubChem)
The list is not random: actives were taken first. Their share in the collection is about 1.5%.
CRFBP-R2 block: antagonists of CRF-binding protein/CRF-R2 receptor complex; 350,000 compounds, 0.59% hits; inhibition, % at 11.8 µM; AID 588475; HEK293 CRF-R2/CRF-BP, CRF-induced calcium fluorescence;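 active = inhibition of the ligand-induced calcium signal above about 50% at the single tested concentration, limit read from the data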
V-ATPase pHluor: regulators of yeast V-ATPase proton transport | S. cerevisiae, pHLuorin cytosolic pH fluorescence | response, % at 10 µM | 350,000 compounds, 0.37% hits; in the data active = response mostly above about 7.3%, no sharp cut-off; inactive = mostly below about 5.4%; note: actives read high
CRFR2-BP ag: agonists of human CRF-binding protein/CRF-R2 receptor complex; HEK293 CRF-R2/CRF-BP, calcium dye fluorescence (FLIPR); percent of saturating CRF peptide response; activation, % at 13.2 µM; 350,000 compounds, 0.46% hits;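 active = activation of at least 50%, plus an integration ratio under a set limit after plate pattern correction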;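 note: plate controls were neutral control wells without compound for no effect and CRF at EC100 for full effect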
NTR1 agonist: activates human neurotensin receptor 1. activation, % at 20 µM. 330,000 compounds, 0.17% hits. NTR1-U2OS beta-arrestin-GFP spot imaging, agonist mode. P30989. AID 493036;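 active = activation at or above 40% of the spot to cytoplasm intensity ratio, with at least 20 cells analyzed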;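 note: 0% = DMSO without peptide and 100% = 100 nM NTR1 peptide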
Target sequence (P30989 whole entry, looked up): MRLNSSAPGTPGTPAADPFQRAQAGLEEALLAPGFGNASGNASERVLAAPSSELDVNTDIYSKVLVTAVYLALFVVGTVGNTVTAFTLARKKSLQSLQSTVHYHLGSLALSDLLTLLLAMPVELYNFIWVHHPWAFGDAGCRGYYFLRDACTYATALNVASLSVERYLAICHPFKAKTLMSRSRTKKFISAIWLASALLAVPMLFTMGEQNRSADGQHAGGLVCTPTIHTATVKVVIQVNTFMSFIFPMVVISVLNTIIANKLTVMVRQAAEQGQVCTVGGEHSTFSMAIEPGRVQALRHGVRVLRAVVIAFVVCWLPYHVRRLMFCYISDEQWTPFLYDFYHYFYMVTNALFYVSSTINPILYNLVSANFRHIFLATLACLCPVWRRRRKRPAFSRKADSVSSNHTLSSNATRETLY
* marks the source's active call; other numbers are inactive results; nt = not tested or not shown.

SMILES	CRFBP-R2 block	V-ATPase pHluor	CRFR2-BP ag	NTR1 agonist
O=C(Nc1cccc(Cl)c1)c1cc(N=Nc2ccc([N+](=O)[O-])cc2Cl)ccc1O	69*	-4	31	5
Cc1occc1C(=O)NC(C)C12CC3CC(CC(C3)C1)C2 (stereo unspecified)	52*	0	-21	1
COc1c(O)cc2oc(-c3ccc(O)cc3)cc(=O)c2c1O	0	-3	-6	1
O=C1/C(=C\c2ccc(Br)cc2)SC(=S)N1NS(=O)(=O)c1ccccc1	58*	-3	0	3
CC(=O)N(C)c1ccc(NS(=O)(=O)c2cccc3nsnc23)cc1	8	-3	-1	0
N#CC(C#N)=C1C=C2C=C(N3CCOCC3)CCC2CC1 (stereo unspecified)	-266	16	248*	nt
CCn1nc(-c2ccccc2)c2nc3ccccc3nc21	-188	-10	160*	4
CC12CC3CC(C1)CC(C(=O)NNC(=O)c1ccncc1)(C3)C2	4	-1	0	-2
O=C(NNC(=S)NC(=O)C12CC3CC(CC(C3)C1)C2)c1ccncc1	-84	1	139*	6
CCOc1ccc(NS(=O)(=O)c2ccc(C(=O)N3CCCC(C)C3)cc2)cc1 (stereo unspecified)	-26	-2	55*	6
CC(NS(=O)(=O)c1ccc(OCC(=O)NCc2ccccn2)cc1)c1ccccc1 (stereo unspecified)	-3	1	-1	-1
COc1cc(/C=C/C(=O)NC(=O)c2ccccc2O)ccc1OC(C)=O	4	2	-1	4
COc1ccc(C2c3c(-c4ccccc4O)n[nH]c3C(=O)N2Cc2ccco2)cc1 (stereo unspecified)	136*	-7	-3	11
ON1C(c2ccc(Cl)cc2Cl)N(O)[C@H]2CCCC[C@H]21 (stereo partly specified)	51*	0	-2	0
NNC(=O)Cc1cccc2ccc(Cl)cc12	4	4	-2	nt
CCCCN1C(=O)C(=O)N(CC(=O)N2CCN(c3ccccc3)CC2)C1=O	-2	-1	-1	1
CCOC(=O)/C=c1/s/c(=C/c2ccc3cc(OC)ccc3c2)c(=O)n1CC(=O)NCc1ccc2c(c1)OCO2	-11	-21	64*	nt
COc1ccc(OCCN2C(=O)c3cccc(N)c3C2=O)cc1	-2	2	0	1
Cc1c2cc(O)c(=O)cc-2oc2cc(O)c(O)cc12	-22	206*	18	-2
C[C@H]1CN([C@@H](C)CO)C(=O)CCCn2cc(nn2)CO[C@@H]1CN(C)C(=O)Nc1ccc(N2CCN(C)CC2)cc1	-4	0	-1	nt
O=C(O)c1c[nH]c2c([N+](=O)[O-])cccc2c1=O	13	1	-2	nt
CCOC(=O)c1cn[nH]c1NC(=S)Nc1ccc(Cl)cc1	94*	1	1	4
COc1ccc(NS(=O)(=O)c2cc([N+](=O)[O-])ccc2N/N=C/c2c(C)[nH]c3ccccc23)cc1	-42	0	51*	nt
O=C(COC(=O)c1cc2ccccc2cc1O)NC1CCCCC1	87*	3	-1	0
CCNc1nc(SCC(=O)OC)nc(N(C)C)n1	6	-3	1	0
SMILES	CRFBP-R2 block	V-ATPase pHluor	CRFR2-BP ag	NTR1 agonist
COc1cccc(CNCc2cc(OC)cc(OC)c2)c1	-6	4	-1	-1
Cn1c(-c2c(N)n(CCCc3ccccc3)c3nc4ccccc4nc23)nc2ccccc21	-30	-7	10	nt
CC(=O)OCCn1c2nc(=O)[nH]c(=O)c-2nc2cc(C)c(C)cc21	-160	-22	203*	0
CCC1(c2ccccc2)NC(=O)N(CC(=O)Nc2ccc(OC)nc2)C1=O (stereo unspecified)	-62	-2	93*	0
CCCCC(=O)Nc1ccc(C(=O)Nc2ccc(OC)cc2[N+](=O)[O-])cc1	-165	1	117*	-1
O=C(CNS(=O)(=O)c1ccc([N+](=O)[O-])cc1)N/N=C\c1ccc(O)cc1	-26	-1	65*	6
CCC(C)c1ccccc1N1CC(C(=O)N(C)CC(=O)Nc2cccc(F)c2)CC1=O (stereo unspecified)	-11	18	1	0
O=C(NCc1ccco1)C1CC(c2ccc(C(F)(F)F)cc2)=NO1 (stereo unspecified)	-2	2	-1	0
O=C(O)c1ccc(Cl)c(NC(=S)NC(=O)c2cccc(COc3ccccc3)c2)c1	52*	2	-6	1
